Screen size: about 2,300 compounds; about 1,200 (52%) were called active. The set was probably picked from earlier hits. Some of the results follow. Results with a measured potency or affinity are listed apart. A number with no mark means an inactive call. No rule for the calls is given here.
Assay: mammalian cell cytotoxicity, dose response, cytotoxicity control for M. tuberculosis inhibitor project (AID 435019);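 also: 0% = background wells and 100% = vehicle-treated cells; lower values mean fewer viable cells so more cytotoxicity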
Details: cytotoxicity counter-screen; series mostly up to 40 µM; viability: at the top concentration

Compound | viability
CCC(=O)c1coc2ccc(O)cc12 | 102%
CCCCc1ccc(NC=C2C(=O)OC3(CCCCC3)OC2=O)cc1 | 97.2%
C#CCOC(=O)/C(=C/C=C/c1ccccc1)NC(=O)c1ccccc1 | 92.6%
Cc1ccc(C(=O)N/C(=C/c2ccco2)C(=O)OCN2C(=O)c3ccccc3C2=O)cc1 | 96.3%
O=C(OCn1nnc2ccccc2c1=O)C1CCCCC1 | 93.7%
CN1[C@@H]2CC[C@H]1CC(OC(=O)[C@H](CO)c1ccccc1)C2 (stereo not given in full) | 96.7%
CC(=O)c1cccc(NC(=S)NC2CCCCCCC2)c1 | 95.3%
Cc1[nH]nc2nc3c(c(OC(=O)c4ccccc4)c12)c(=O)n(C)c(=O)n3C | 98.9%
Cc1cc(/C=C(/C#N)c2cccc(F)c2)c(C)n1-c1cccnc1 | 82.3%
N#Cc1cccc(NC(=O)N2CCC(c3nc4c(nnn4Cc4cccc(Cl)c4)c(=O)[nH]3)CC2)c1 | 92.3%
CCOC(=O)c1ccc(Oc2nc(NC(C)(C)C)nc(N(C)C)n2)cc1 | 80.1%
CN(C)S(=O)(=O)c1cccc(NC(=O)CCc2nc3sc4c(c3c(=O)[nH]2)CCCC4)c1 | 82.9%
Cc1cc(OCc2nc3ccccc3s2)ccc1N | 85.9%
CCCC(=O)OCCNc1cc(SCCC(=O)OC)c2nonc2c1[N+](=O)[O-] | 88.2%
CCOC(=O)c1nn(-c2ccc(C)c(C)c2)cc1O | 83.7%
CCn1cc(Br)c(C(=O)Nc2ccc(C(=O)OC(C)C)cc2)n1 | 86.2%
C=CC[N@@+]12CC[C@]34c5ccccc5N5/C=C6\C7N(/C=C(\C53)[C@@H](C[C@@H]41)/C(=C/CO)C2)c1ccccc1[C@@]71CC[N@@+]2(CC=C)C/C(=C\CO)[C@@H]6C[C@@H]12 (stereo not given in full) | 98.7%
Cc1cccc(C(=O)OCC(=O)N2CCc3ccccc3C2)c1O | 102%
CC(C)c1ccc2[nH]c(O)c(N=NC(=O)c3ccc(CSc4nncn4C)cc3)c2c1 | 94.1%
COC(=O)N/N=C/c1c[n+]([O-])c2ccccc2[n+]1[O-] | 98.9%
N[C@@H](CCl)C(=O)O | 107%
O=C(CSc1nc2ccccc2c(=O)[nH]1)NCc1ccc(Cl)cc1 | 93%
Cc1ccc(NC(=O)C2=C(O)CCn3c2nc2ccccc23)cc1 | 87.9%
CC(C)NC(=O)c1onc(CSc2ccc(F)c(F)c2)c1C(=O)O | 95%

Compound | viability
Cc1ccc(-c2noc(-c3cc4ccccc4oc3=O)n2)cc1 | 99.3%
CCN(Cc1ccncc1)Cc1nc(-c2ccc(C(=O)OC)cc2)no1 | 91%
COc1ccc(-c2oc3cccnc3c2/C=C/c2ccc(OC)c(OC)c2)cc1 | 82.9%
O=C(NCC1CC1)c1cc([N+](=O)[O-])cc([N+](=O)[O-])c1 | 99.8%
CCOc1cc(C=O)cc(N=Nc2cccc([N+](=O)[O-])c2)c1O | 90.6%
CCOC(=O)c1ccc(N=Cc2c(O)c3ccccc3oc2=O)cc1 | 80.2%
N/C(=N\OC(=O)CCC1CCCC1)c1cccc([N+](=O)[O-])c1 | 98.7%
CCOC(=O)/C(=N\Nc1ccc(Br)cc1)N1CC(C)OC(C)C1 (stereo not given) | 90.9%
CC(C)(C)c1ccc(OCCC(=O)OCC(=O)NC(=O)NC2CCCC2)cc1 | 81.8%
CC(OC(=O)CCN=C1NS(=O)(=O)c2ccccc21)C(=O)Nc1ccc(F)c(F)c1F (stereo not given) | 94.8%
Nc1cnccc1C(=O)O | 94.5%
O=C1CC(Nc2ccc3ccccc3c2)C(=O)N1Cc1ccccc1 (stereo not given) | 85.1%
Cc1c(C(=O)Oc2cccc3ccccc23)cnn1-c1ccccc1 | 86.8%
CC(=NCc1ccc2c(c1)OCO2)C1=C(O)c2ccccc2C1=O | 87.7%
CCOC(=O)C1=C(C)Nc2nc(SCC(=O)OC)nn2C1c1cc(F)cc(F)c1 (stereo not given) | 101%
CC(=O)Oc1ccc(/C=N\NC(=O)c2cc3c(ccc4ccccc43)o2)cc1 | 85.8%
COC(=O)Cc1ccc(NC(=S)Nc2ccccn2)cc1 | 81.1%
COc1ccc(NC(=O)ON=C2c3ccccc3-c3ccccc32)cc1 | 84.1%
Nc1ccc(N=Nc2ccccc2)c2cccnc12 | 81.9%
O=C(Nc1cccc(C(F)(F)F)c1)c1ccc2nc(-c3ccco3)c(-c3ccco3)nc2c1 | 80.1%
Nc1cccc(-c2cc3ccccc3oc2=O)c1 | 89.7%
CCOC(=O)c1sc(C)c2c(=O)n(CC(=O)c3ccc(Br)cc3)nnc12 | 85%
NC(N)=Nc1nc(-c2ccccc2)c2ccccc2n1 | 87.4%
CCOC(=O)Cn1nc(-c2ccccc2)nc1-c1ccccc1 | 97.6%

Compound | viability
CCOC(=O)c1ccc(N=Cc2nc3ccccc3n2C)cc1 | 90.3%
CCOc1cc(/C=N/Nc2nc(Nc3ccccc3)nc(N3CCCCC3)n2)ccc1OCC(=O)O | 81.1%
COC(=O)[C@@H](NC(=O)c1cc(COc2cncc(Cl)c2)on1)c1ccccc1 | 89.5%
O=C(N/N=C\c1ccc[nH]1)c1cncc(Br)c1 | 95.1%
O=C(O)C1CC=CCC1C(=O)NNc1ccccc1 (stereo not given) | 102%
O=c1oc2ccccc2c(Nc2ccccc2O)c1[N+](=O)[O-] | 94.4%
COc1ccc(NC(=O)C2C3C=CC(O3)C2C(=O)NCc2cccnc2)cc1 (stereo not given) | 83.1%
CCCC(O)(CCC)C(=O)NNc1ccc(C)cc1 | 97.4%
CCc1nnc(NC(=O)CN2CCN(c3nc(-c4ccccc4)cs3)CC2)s1 | 86.4%
c1ccc2nc(-c3ccc(-n4ccnc4)cc3)ccc2c1 | 81.5%
CCOC(=O)c1c(-c2ccc(OC)cc2)csc1NC(=O)CNCc1ccco1 | 85.1%
CCCCOc1ccc(C(=O)Oc2ccc(C)nc2)cc1 | 89.5%
O=c1[nH][nH]cc1C=Nc1ccc(Oc2ccccc2)cc1 | 102%
CN(c1ccccc1)S(=O)(=O)c1cccc(C(=O)NCc2ccccc2CN2CCCC2)c1 | 81.2%
CN1C(=O)N(C)c2ccc(C=O)c3cccc1c23 | 91.8%
COc1cc2[nH]c(Cl)c([N+](=O)[O-])c2cc1OC | 83.9%
Cc1ccc(C)c(NC(CC(=O)c2ccccc2)C(=O)OCC(=O)c2cccs2)c1 (stereo not given) | 98.3%
CCOc1ccc(NCc2cccn2-c2nnc(N3CCC(C(=O)NCCCN4C(C)CCCC4C)CC3)s2)cc1 (stereo not given) | 89.3%
O=C(CSc1nnc(-c2cccs2)o1)NCC1CN(Cc2ccccc2)CCO1 (stereo not given) | 101%
Nc1cc(=O)[nH]c(SCc2csc(-c3ccccc3)n2)n1 | 88.7%
CCOC(=O)c1cc(-c2ccc(N3CCOCC3)cc2)nn1-c1ccccc1 | 83.8%
CCCOc1cccc(C(=O)NC(=S)Nc2ccc(N3CCN(C)CC3)cc2)c1 | 90.3%

Source: PubChem BioAssay AID435019 (Southern Research Specialized Biocontainment Screening …, 2010)
